Hit rate of the full screen: of about 340,000 compounds, about 8,500 (2.5%) were called active.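 Rule for the calls: active = melting temperature shift of at least 10% of the positive control shift, at one fixed dose; inactive = the rest.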 Shown is part of a subset that was picked to be rich in actives.
test system: Glutamate receptor ionotropic, NMDA 3A (GRIN3A) ligand-binding domain; assay: binders of NR3A ligand-binding domain, primary screen, biophysical, differential scanning fluorimetry, uHTS (AID 1259313); conditions: NR3A LBD differential scanning fluorimetry, at 25 µM, stronger effect = higher value, 0% = protein alone, 100% = glycine-bound protein

Tm shift relative to glycine control, active:
Cc1cccc(NC(=O)C(C)N2C(=O)C3C4CC(C(Br)C4Br)C3C2=O)c1 (configuration not stated) 13.7%
COc1ccc(CNC(=O)c2nnn(CC(=O)Nc3cc(C)cc(C)c3)c2N)cc1 29.7%
Cc1ccc(SCc2c(C(=O)N/N=C/c3cccnc3)nnn2-c2nonc2N)cc1 30.3%
COc1ccc(CCNC(=O)CCNS(=O)(=O)c2cc(Br)cnc2N)cc1OC 11%
C/C(N)=C(/C#N)C(=O)COC(=O)c1cc(-c2cccc(Br)c2)nc2ccccc12 30.1%
O=C(N/N=C/c1ccc([N+](=O)[O-])cc1)c1c[nH]c2ccccc12 26.3%
O=C(COC(=O)c1cc(=O)[nH]c2ccccc12)Nc1nc(-c2cccc(Br)c2)cs1 10.6%
O=C(Nc1ccc(NC(=O)c2ccco2)c(Cl)c1)c1cccc([N+](=O)[O-])c1 24.7%
CSC(=S)N/N=C/c1c[nH]c2ccccc12 30.1%
CSCCC(NC(=O)c1ccccc1)C(=O)N1CCN(Cc2ccc(Cl)cc2)CC1 (configuration not stated) 18.1%
O=C1c2ccccc2C(O)N1Cc1ccccc1Cl (configuration not stated) 12.8%
COc1ccc(NC(=O)COC(=O)c2ccc(NS(=O)(=O)/C=C/c3ccccc3)cc2)cc1 20.6%
COC(=O)CN1C(=S)N(c2ccccc2)C(=O)C1CC(=O)Nc1ccc(Cl)cc1 (configuration not stated) 28.7%

Tm shift relative to glycine control, inactive:
COc1ccc(C2OCC3(CO2)SC(=O)NC3=O)cc1OC (configuration not stated) -1.38%
Oc1c(Br)cc(/C=N/NC(=S)NCC2CCCO2)cc1Br (configuration not stated) 1.71%
COCCn1c(C)cc(C(=O)CSc2nnc(C3CC3)n2C2CC2)c1C -0.08%
CCC1SC2=NCCN2C1(O)c1ccc(Cl)cc1 (configuration not stated) -1.83%
Cc1ccc(C)c(NC(=O)COC(=O)c2nn(C)c(=O)c3ccccc23)c1 0.34%
CCc1ccnc(NS(=O)(=O)c2ccc3c(c2)OCCO3)c1 -2.2%
CCCC(C(=O)OCCN(CC)CC)(c1ccccc1)c1ccccc1 -1.26%
Cc1cccc(NC(=O)Cn2c(=O)n(Cc3ccccc3)c(=O)c3c(C)c(C)sc32)c1 8.62%
COc1ccccc1N1CCN(S(=O)(=O)CCNC(=O)c2ccc(OC(C)C)cc2)CC1 0.83%
O=C(NC(=O)c1cc(OCC(F)(F)F)ccc1OCC(F)(F)F)Nc1ccccc1 -0.36%
O=C(Nc1ccc(Br)cc1)c1cccc(NC(=O)C2C3CC4OC(=O)C2C4C3)c1 (configuration not stated) -8.89%
CN(Cc1ccc(F)cc1Cl)S(=O)(=O)c1cccs1 1.26%
Cc1nonc1C(=O)N/N=C/c1ccc(O)cc1 -3.82%
COc1ccc(NC(=O)CS(=O)(=O)c2ccccc2)cc1 2.82%
CC1(C)C=Cc2c(ccc3c2OC[C@@H](c2ccc(O)cc2O)C3)O1 8.09%
CCN1CCN(c2nc(Nc3cccc(F)c3)nc(N)c2[N+](=O)[O-])CC1 0.95%
CC(NC(=O)C(=O)N/N=C/c1ccc(Cl)cc1)c1ccccc1 (configuration not stated) -8.19%
Cn1cccc1C(=O)OCC(=O)NCCc1ccccc1 -0.25%
COCCn1nnnc1C(c1ccccc1Cl)N1CCN(c2ccccc2OC)CC1 (configuration not stated) 2.04%
CC(C)C[C@H](NC(=O)N1CCn2c1nc1ccccc12)C(=O)NC1CC1 -0.74%
COc1ccc(-c2ccc(CCC(=O)O)n2NC(=O)c2ccc(C(C)(C)C)cc2)cc1 -1.21%
O=C(N/N=C/c1ccsc1)c1cc(O)cc(O)c1 -11.7%
Cc1ccc(S(=O)(=O)N(C)c2nc3ccccc3n3c(C(C)C)nnc23)cc1 1.79%
Cc1ccc(-c2c3c(=O)n(C)c(=O)n(C)c3cn2-n2cnnc2)cc1 -0.82%
CCN1C(=O)C(=O)N(CC(=O)Nc2cc(C)ccc2C)C1=O 1.68%
Cc1ccc(C(=O)NNC(=O)c2cccs2)cc1 0.08%
CCN(C(=O)COC(=O)c1ccc(COc2ccc3c(C)cc(=O)oc3c2)cc1)C1CCS(=O)(=O)C1 (configuration not stated) 2.72%
COC(=O)[C@]1(Cc2ccccc2)N[C@H](CN(C)S(=O)(=O)c2ccc(OC(F)(F)F)cc2)[C@@H]2C(=O)N(C)C(=O)[C@@H]21 -3.1%
Cc1ccc(NC(=O)CN2CCC3(O)CCCCC3C2c2ccc3c(c2)OCO3)c(C)c1 (configuration not stated) 1.39%
CN(C)CCCNC(=S)NCc1ccc(Cl)cc1 2.67%
CCCSC1=C(C#N)C(c2ccccc2C)C(C(=O)OC)C(=O)N1 (configuration not stated) -0.63%
O=C(Cn1c(NCCO)nc2ccccc21)c1ccc(Cl)cc1Cl -1.09%
COc1ccc(C(CNC(=O)c2cccc(NS(=O)(=O)c3ccc(C)c(F)c3)c2)N2CCCC2)cc1 (configuration not stated) -1.75%
Cc1ccc(N/C(N)=N/c2nc(C(F)(F)F)cc(C(F)(F)F)n2)cc1 -6.73%
COc1ccc2c(c1)C(=O)CC(c1ccccc1)O2 (configuration not stated) -1.87%
CCn1c(SCc2ccccc2)nc2cc(OC)c(OC)cc2c1=O -6.11%
CC(=O)n1c(C=Nc2ccccc2)c(O)c2ccccc21 0.18%
N#C/C(=C\N1CCOCC1)S(=O)(=O)c1ccc(Cl)cc1 -0.42%
CCOC(=O)CN(C(=O)COc1nc(C)cc(C)c1C#N)c1ccc(Cl)cc1 0.21%
COCCN(CCOC)S(=O)(=O)c1ccc(/C(O)=C(\C#N)c2nc3ccccc3[nH]2)cc1 0.08%
Cc1cc(NC(=O)CN2C(=O)NC(CCc3ccccc3)C2=O)no1 (configuration not stated) 0%
COc1ccc(C(=O)C2CCCN(Cc3cccn3-c3ccccn3)C2)c(C)c1 (configuration not stated) 0%
CC(C)(C)c1cc2cccnc2n1Cc1ccccc1 -1.7%
Cc1ccc(NC(=O)c2cnc(SCC(=O)NCC3CCCO3)n(C)c2=O)cc1 (configuration not stated) -0.94%

Reference: PubChem BioAssay AID1259313 (Sanford-Burnham Center for Chemical Genomics, 2017)
